# Screening results: PubChem BioAssay, several laboratories
# esBAF inh: inhibitors of esBAF chromatin remodeling in mouse ES cells; Bmi1-luciferase knock-in reporter, 24 h; 100% = twice the neutral-well signal; reporter increase, % at 12.5 µM; hit rate 2% among 350,000; AID 602393; in the data active means activation above about 40%;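 further: 0% = median of the plate's neutral control wells and 100% = double that signal; a rise in the Bmi1 reporter signal indicates esBAF inhibition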
# SMARCA2 activ: SMARCA2 function activation, primary screen; MG213 cells, MMTV-luciferase reporter, dexamethasone, overnight; activation, % at 9.1 µM; hit rate 1% among 370,000; AID 652017; in the data active means activation above about 7.8%;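 further: 0% = vehicle wells and 100% = reference activator wells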
# Gli-Sufu antag: blocks Gli-Sufu signaling in a luciferase reporter | Sufu-KO-LIGHT fibroblasts, Gli luciferase reporter luminescence | inhibition, % at 5 µM | hit rate 0.74% among 340,000 | AID 588413;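 active means inhibition above about 55%, limit read from the data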;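 further: 0% = DMSO-treated cells and 100% = wells with medium but no cells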
# Jurkat NFkB inh: inhibitors of the PMA/ionomycin-induced NF-kB reporter in Jurkat cells; inhibition, % at 4 µM; hit rate 0.53% among 330,000; PMA/ionomycin-induced NF-kB luciferase reporter, luminescence; in the data active means inhibition above about 50%
# 697 NFkB inh: inhibitors of the PMA/ionomycin-induced NF-kB reporter in 697 B cells; 697 B-cell NF-kB luciferase reporter, 16 h; inhibition, % at 4 µM; hit rate 0.33% among 330,000; in the data active means inhibition above about 35%
# Gli-Sufu confirm: confirmation of Gli-SUFU pathway antagonists | Sufu-KO-LIGHT cells, Gli luciferase reporter, luminescence | AID 602428 | inhibition, % at 5 µM | hit rate 40% among 2,500 | shares compounds with Gli-Sufu antag;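 active means mean inhibition at 5 µM reaching about 45%, limit read from the data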;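 further: plate controls were DMSO-treated cells for no effect and wells lacking cells for full effect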
# SufuKO cytotox: cytotoxic in Gli-SUFU antagonist counter-screen; shares compounds with Gli-Sufu antag; Sufu-KO-LIGHT cells cytotoxicity, ATP luminescence; cytotoxicity, % at 5 µM; hit rate 32% among 2,500; AID 651994;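 active means mean cytotoxicity at 5 µM above about 25%, limit read from the data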;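 further: cells exposed to compound overnight for roughly 16 to 18 hours; plate controls were DMSO wells with cells for no effect and medium without cells for full effect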
# Wnt3a counter: Wnt3a reporter inhibition counter-screen. shares compounds with Gli-Sufu antag. Wnt-LIGHT cells, Wnt3a-driven luciferase reporter, luminescence. inhibition, % at 6.25 µM. hit rate 20% among 2,500;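 active means mean inhibition above about 25%, limit read from the data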
# * hit, by the source's call; . = no result given. Sampled rows, rich in hits. Any-hit rate of the full collection: about 3.3%.
SMILES,esBAF inh,SMARCA2 activ,Gli-Sufu antag,Jurkat NFkB inh,697 NFkB inh,Gli-Sufu confirm,SufuKO cytotox,Wnt3a counter
O=C(NCc1ccccc1)c1cc(C2CCCCN2S(=O)(=O)Cc2ccccc2)on1 (stereo not given),1,0,.,.,.,.,.,.
Cc1noc(C)c1S(=O)(=O)Nc1ccc2c(c1)CC(=O)N([C@H](C)CO)C[C@@H](C)[C@H](CN(C)Cc1ccc3c(c1)OCO3)O2,-2,.,.,.,.,.,.,.
CC(=O)N(C)C[C@@H]1Oc2cc(-c3ccccc3C)ccc2S(=O)(=O)N([C@@H](C)CO)C[C@@H]1C,-7,.,.,.,.,.,.,.
CN1C(=O)c2cc(NC(=O)c3cscn3)ccc2OC[C@H]2O[C@@H](CC(=O)N3CCCCC3)CC[C@H]21,4,.,.,.,.,.,.,.
CCCCCC(=O)Nc1sc(C)c(C)c1C#N,.,0,66*,-5,-19,12,2,-37
CCc1nnc(NC(=O)C(C)C)s1,-6,-6,93*,1,3,11,-14,5
COc1ccc(S(=O)(=O)N2CCN(Cc3cccc(OC)c3)CC2)cc1,1,0,62*,16,10,23,-3,8
N#Cc1c(-c2ccccc2)cc(C2CC2)nc1N,-6,1,50,-21,-24,22,24,-14
CCCC#Cc1cnc2c(c1)C(=O)N([C@@H](C)CO)C[C@@H](C)[C@H](CN(C)C(=O)Cc1cccnc1)O2,5,.,.,.,.,.,.,.
CCOC(=O)Cn1c(Br)nc2c1c(=O)[nH]c(=O)n2C,8,-2,99*,-9,5,12,7,-15
O=C(C1CC1)N1CCN(c2ccc([N+](=O)[O-])cc2)CC1,.,4,53,0,4,23,11,1
COC(=O)C1=C(C)N(c2ccc(S(N)(=O)=O)cc2)C(=O)C1,-4,-3,-3,-4,12,.,.,.
Cc1ccc(-c2nn(C)c(=O)c3ccccc23)cc1S(=O)(=O)N1CCCC1,6,-4,14,-5,-18,.,.,.
COc1c(Cl)ccc(Cl)c1C(=O)NCc1ccco1,.,0,51,6,11,14,2,3
O=C(NCc1ccccc1)C1CC2CCCC(C1)C2=O (stereo not given),.,3,94*,6,10,14,18,-12
CC(=O)c1ccc(OCc2cc(C(=O)N(C)C(C)c3ccon3)no2)cc1 (stereo not given),3,-3,0,22,2,.,.,.
Cc1noc(C)c1S(=O)(=O)Nc1ccc2c(c1)CC(=O)N([C@@H](C)CO)C[C@H](C)[C@@H](CN(C)Cc1ccc(-c3ccccc3)cc1)O2,0,.,.,.,.,.,.,.
CO[C@H]1CN(C)C(=O)c2ccc(NC(=O)c3ccc(F)cc3)cc2OC[C@@H](C)N(C)C[C@@H]1C,7,.,.,.,.,.,.,.
O=C(N[C@H]1C=C[C@H](CC(=O)N2CCOCC2)O[C@@H]1CO)c1ccccn1,1,.,.,.,.,.,.,.
S=C(NCCc1ccccc1)Nc1ccc(Cl)cc1Cl,.,-3,65*,5,-1,13,10,-30
COc1ccc(C(=O)NC2CCCc3c2cnn3-c2ccccc2F)cc1OC (stereo not given),-10,-3,56*,24,-8,24,6,-7
O=C(CSCc1ccc(Cl)cc1)N/N=C/c1ccccc1,0,-3,51,6,-22,8,15,-3
C[C@@H]1CN([C@H](C)CO)C(=O)c2cc(NC(=O)CCCN(C)C)ccc2O[C@@H](C)CCCCO[C@H]1CN(C)Cc1ccccc1,1,.,.,.,.,.,.,.
COc1ccc(/C=N/NC(=O)c2cccnc2)c2ccccc12,16,0,6,7,23,.,.,.
CN(C)c1oc(-c2cccs2)nc1C#N,-3,0,-2,-15,-4,.,.,.
SMILES,esBAF inh,SMARCA2 activ,Gli-Sufu antag,Jurkat NFkB inh,697 NFkB inh,Gli-Sufu confirm,SufuKO cytotox,Wnt3a counter
CCOC(=O)Cc1csc(N/N=C/c2cccc([N+](=O)[O-])c2)n1,-1,-4,-8,-3,20,.,.,.
CN(C)C(=O)C[C@@H]1CC[C@H]2[C@H](COc3ccc(NC(=O)NCc4ccccc4)cc3C(=O)N2C)O1,-7,.,.,.,.,.,.,.
COC(=O)[C@H]1[C@H](CO)[C@H]2Cn3c(ccc(/C=C/c4ccccc4)c3=O)[C@H]2N1C(=O)CC1CC1,3,.,.,.,.,.,.,.
O=C(N[C@@H]1C/C=C\C[C@H](CC(=O)N(CCO)Cc2ccccc2)C(=O)NC[C@@H](c2ccccc2)OC1=O)OCC1c2ccccc2-c2ccccc21,-27,0,67*,-4,7,65*,26*,-6
CCOC(=O)N1CCN(c2cc(=O)n(-c3ccccc3Cl)c(=O)[nH]2)CC1,-9,-1,54,-5,12,16,23,2
O=C(NC(=S)Nc1ccccc1O)c1cccnc1,10,-1,82*,-9,8,17,-11,-8
